Results published in PubChem BioAssay AID1159580 (chemical genetic matrix, 2015).
“And” between values parts separate entries of the source, which are not always exact repeats. Identical values can stand only once. The whole screen tested about 5,500 compounds, of which about 2,000 (36%) were called active. About 18% were inconclusive and are not listed. Cut-off read from the data, not from the text of the source: active = normalized growth mostly below about 0.91 (no sharp cut-off); inconclusive = no clear call, values can overlap the other calls; inactive = mostly above about 0.92. The list shows a part of the results.

Experiment: chemical genetic growth profiling, strain panel (AID 1159580);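 note: tested at 20 µM; growth read once vehicle control cultures reached saturation at 30 °C; 1 = growth at the plate median or of vehicle wells; lower values mean less growth of the strain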
Details: S. cerevisiae deletion strains, growth OD

Measured: normalized growth

Nc1ccc(S(=O)(=O)Nc2cnc3ccccc3n2)cc1
inactive: locus YAL013W, strain DEP1, active compounds read low 0.994 | locus YAL021C, strain ccr4, active compounds read low 1.01 | locus YAL026C, strain drs2, active compounds read low 1 | locus YAL030W, strain snc1, active compounds read low 1.02 | locus YBL061C, strain skt5, active compounds read low 1 | locus YBR009C, strain hhf1, active compounds read low 0.973 | locus YBR021W, strain FUR4, active compounds read low 0.999 | locus YBR023C, strain chs3, active compounds read low 1.02 | locus YBR171W, strain sec66, active compounds read low 1.02 | locus YBR229C, strain ROT2, active compounds read low 0.957 | locus YBR231C, strain swc5, active compounds read low 1.01 | locus YBR279W, strain paf1, active compounds read low 1.01 | locus YCL011C, strain gbp2, active compounds read low 1.01 | locus YCL016C, strain dcc1, active compounds read low 1 | locus YCL029C, strain bik1, active compounds read low 0.983 | locus YCL061C, strain MRC1, active compounds read low 1.02 | locus YCL069W, strain vba3, active compounds read low 1.02 | locus YCR088W, strain abp1, active compounds read low 1.01 | locus YDL005C, strain med2, active compounds read low 1.02 | locus YDL035C, strain GPR1, active compounds read low 1 | locus YDL040C, strain nat1, active compounds read low 1.01 | locus YDL074C, strain BRE1, active compounds read low 0.977 | locus YDL101C, strain DUN1, active compounds read low 0.989 | locus YDL134C, strain PPH21, active compounds read low 1.01 | locus YDL185W, strain tfp1, active compounds read low 0.974 | locus YDL192W, strain arf1, active compounds read low 0.973 | locus YDR001C, strain nth1, active compounds read low 1.02 | locus YDR069C, strain doa4, active compounds read low 1.03 | locus YDR101C, strain arx1, active compounds read low 1 | locus YDR137W, strain rgp1, active compounds read low 0.993 | locus YDR150W, strain NUM1, active compounds read low 0.991 | locus YDR159W, strain sac3, active compounds read low 0.955 | locus YDR162C, strain NBP2, active compounds read low 0.999 | locus YDR195W, strain ref2 1.01 | locus YDR297W, strain sur2, active compounds read low 1.02 | locus YDR318W, strain mcm21, active compounds read low 0.995 | locus YDR334W, strain swr1, active compounds read low 1.02 | locus YDR335W, strain msn5, active compounds read low 1.01 | locus YDR388W, active compounds read low 0.986 | locus YDR392W, strain spt3, active compounds read low 0.942 | locus YDR502C, strain sam2, active compounds read low 0.978 | locus YEL003W, strain gim4, active compounds read low 1.02 | locus YEL037C, strain rad23, active compounds read low 1.01 | locus YEL061C, strain CIN8 (second series), active compounds read low 1.01 | locus YEL061C, strain CIN8, active compounds read low 0.981 | locus YER015W, strain faa2, active compounds read low 1 | locus YER016W, strain bim1, active compounds read low 0.962 | locus YER110C, active compounds read low 0.981 | locus YER111C, strain swi4, active compounds read low 1.02 | locus YER155C, strain BEM2 (second series), active compounds read low 0.981 | locus YER155C, strain BEM2, active compounds read low 0.996 | locus YER167W, strain BCK2, active compounds read low 0.993 | locus YFR010W, strain ubp6, active compounds read low 1.04 | locus YGL078C, strain dbp3, active compounds read low 0.99 | locus YGL086W, strain mad1, active compounds read low 0.983 | locus YGL167C, strain pmr1, active compounds read low 1.01 | locus YGL173C, strain kem1, active compounds read low 1.01 | locus YGL227W, strain vid30, active compounds read low 1.02 | locus YGL240W, strain doc1, active compounds read low 1.03 | locus YGL248W, strain PDE1, active compounds read low 0.972 | locus YGL253W, strain hxk2, active compounds read low 1.02 | locus YGR135W, strain pre9, active compounds read low 0.992 | locus YGR252W, strain gcn5, active compounds read low 0.988 | locus YHR013C, strain ard1, active compounds read low 1 | locus YHR027C, strain rpn1, active compounds read low 1.01 | locus YHR030C, strain SLT2, active compounds read low 1 and 0.974 | locus YHR079C, strain IRE1 (second series), active compounds read low 0.989 | locus YHR079C, strain IRE1, active compounds read low 0.957 | locus YHR094C, strain hxt1, active compounds read low 0.985 | locus YHR129C, strain ARP1, active compounds read low 0.989 | locus YHR142W, strain chs7, active compounds read low 1.05 | locus YHR200W, strain rpn10, active compounds read low 0.967 | locus YIL066C, strain RNR3, active compounds read low 0.978 | locus YIL073C, strain SPO22, active compounds read low 1.02 | locus YIL125W, strain kgd1, active compounds read low 0.981 | locus YIR030C, strain dcg1, active compounds read low 0.981 | locus YJL092W, strain hpr5, active compounds read low 0.996 | locus YJL095W, strain BCK1 (second series), active compounds read low 1.02 | locus YJL095W, strain BCK1, active compounds read low 0.965 and 0.98 | locus YJL115W, strain asf1, active compounds read low 1.02 | locus YJL129C, strain trk1, active compounds read low 1.01 | locus YJL134W, strain LCB3, active compounds read low 0.993 | locus YJL154C, strain vps35, active compounds read low 1.02 | locus YJL164C, strain tpk1, active compounds read low 0.996 | locus YJL166W, strain qcr8, active compounds read low 1.02 | locus YJL168C, strain set2, active compounds read low 0.976 | locus YJL187C, strain SWE1 (second series), active compounds read low 0.964 | locus YJL187C, strain SWE1, active compounds read low 1.01 | locus YJR043C, strain POL32, active compounds read low 1.02 | locus YJR066W, strain TOR1, active compounds read low 0.918
